The supplement of paper PMC12669032
Values without a mark were called inactive.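 The calls were made as follows: active = AUC reduced over 20% with Padj below 0.05 in at least 2 of 3 replicates; inactive = otherwise.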

What was measured:
Test in all cases: growth AUC relative to DMSO control (median of replicates) (fraction); higher = more growth (less inhibition), active = hit call of the paper
Conditions in all cases: 20 µM; 24 h
[1] = tested on: Akkermansia muciniphila
How it was run: (§1)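 Area under the growth curve was normalised to the plate median of solvent-only wells, or to row and column medians on the industrial chemical plate. Growth curves came from anaerobic gut bacterial monocultures in mGAM at 37 °C, seeded at OD600 0.05 with 20 µM compound (1% DMSO), and read at OD600 hourly for 24 h with the minimum OD set to 0. The value is the median of three biological replicates grown on separate days.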

[2] = tested on: Bacteroides caccae
How it was run: as §1

[3] = tested on: Bacteroides clarus
How it was run: as §1

[4] = tested on: Bacteroides dorei
How it was run: as §1

[5] = tested on: Bacteroides stercoris
How it was run: as §1

[6] = tested on: Bacteroides thetaiotaomicron
How it was run: as §1

[7] = tested on: Bacteroides uniformis
How it was run: as §1

[8] = tested on: Bifidobacterium longum subsp. longum
How it was run: as §1

[9] = tested on: Clostridium difficile
How it was run: as §1

[10] = tested on: Collinsella aerofaciens
How it was run: as §1

Structure (SMILES)	growth AUC [1]	growth AUC [2]	growth AUC [3]	growth AUC [4]	growth AUC [5]	growth AUC [6]	growth AUC [7]	growth AUC [8]	growth AUC [9]	growth AUC [10]
CC(Cc1ccc(C(C)(C)C)cc1)CN1C[C@@H](C)O[C@@H](C)C1 (stereo not given in full)	1.04	1.03	0.974	1.01	1.07	0.996	1.05	0.992	1.02	1
CC[C@H]1CCCC(O[C@H]2CC[C@H](N(C)C)[C@@H](C)O2)[C@@H](C)C(=O)C2=C[C@@H]3[C@@H](C=C(C)[C@@H]4C[C@@H](O[C@@H]5O[C@@H](C)[C@H](OC)[C@@H](OC)[C@H]5OC)C[C@@H]34)[C@@H]2CC(=O)O1.CC[C@H]1CCCC(O[C@H]2CC[C@H](N(C)C)[C@@H](C)O2)[C@@H](C)C(=O)C2=C[C@@H]3[C@@H](C=C[C@@H]4C[C@@H](O[C@@H]5O[C@@H](C)[C@H](OC)[C@@H](OC)[C@H]5OC)C[C@@H]34)[C@@H]2CC(=O)O1 (stereo not given in full)	0.986	1.01	0.979	1.04	0.888	1	0.987	0.889	1.03	0.958
C=CCC1=C(C)C(OC(=O)C2C(C=C(C)C)C2(C)C)CC1=O (mixture of isomers)	1.05	0.96	1.04	0.962	0.924	0.972	0.936	0.96	0.962	0.941
CC1(C)CC/C(=C\c2ccc(Cl)cc2)C1(O)Cn1cncn1 (stereo not given)	0.95	0.976	0.983	0.965	0.792	0.971	0.995	1.08	0.984	0.987
ClC1=C(Cl)C2(Cl)C(CBr)CC1(Cl)C2(Cl)Cl (stereo not given)	1.02	1.04	1.02	0.999	1.02	1.01	0.982	1.01	0.985	0.957
CCC(C)(c1ccc(O)cc1)c1ccc(O)cc1	0.984	0.989	0.925	0.967	0.927	0.973	0.991	1.02	0.997	1
CCCN(CC1CC1)c1c([N+](=O)[O-])cc(C(F)(F)F)cc1[N+](=O)[O-]	1.35	0.93	1.03	0.953	1.42	1	1.03	1.03	0.979	0.955
C/C(=N\NC(=O)Nc1cc(F)cc(F)c1)c1ncccc1C(=O)[O-].[Na+]	1.33	1	1.01	0.77	1.05	1.01	0.946	0.987	1	0.965
O=C(O)C(F)(F)C(F)(F)C(F)(F)C(F)(F)C(F)(F)C(F)(F)C(F)(F)C(F)(F)C(F)(F)F	0.991	0.977	0.933	1.01	0.998	1.1	1.02	0.939	0.968	0.984
CCc1nn(C)c(C(=O)NCc2ccc(Oc3ccc(C)cc3)cc2)c1Cl	0.877	0.935	0.932	0.974	0.633	0.967	0.984	0.81	1.04	0.952
CCOC(=O)C(Cl)Cc1cc(-n2nc(C)n(C(F)F)c2=O)c(F)cc1Cl (stereo not given)	0.963	0.991	0.927	0.967	0.996	0.926	0.936	1.02	0.981	0.972
CNC(=O)Oc1cccc2c1OC(C)(C)O2	0.915	1.07	1.01	0.982	1.02	1.04	0.997	1.06	1.06	1
O=C(NC(=O)c1c(F)cccc1F)Nc1ccc(Oc2ccc(C(F)(F)F)cc2Cl)cc1F	1.02	1.02	0.984	1.02	1.02	1	0.996	1.05	1.02	1.08
Oc1cc(Cl)cc(Cl)c1	1.04	1.01	1	0.996	1.08	0.917	1.01	0.998	1	1.01
CCCOCC(=Nc1ccc(Cl)cc1C(F)(F)F)n1ccnc1	1.03	0.955	0.919	0.982	1.16	0.934	0.913	1.03	0.922	0.941
Cl.NC1=NCCN1Cc1ccc(Cl)nc1	1.03	1.03	1.02	0.975	1.14	1.04	1.01	1.02	1.06	1.03
CCC(=O)Nc1ccc(Cl)c(Cl)c1	0.797	1	0.978	1.03	0.972	0.988	0.969	0.837	1.03	0.999
CCOP(=S)(OCC)OP(=S)(OCC)OCC	0.981	0.986	0.953	0.993	1.02	0.956	0.988	1.01	0.986	1.02
CON(C)C(=O)Nc1ccc(Br)cc1	0.941	1.01	0.988	0.992	1.16	1.02	0.993	1.18	0.952	1.1
COP(=S)(OC)Oc1ccc(C#N)cc1	1.1	1	1.03	1.04	1.02	0.989	1.04	1.01	1.03	1.01
CCNC(=O)NC(=O)/C(C#N)=N/OC	0.998	1	1	0.983	1.08	1	0.956	0.901	0.965	1.07
Nc1c([N+](=O)[O-])ccc(Oc2ccccc2)c1Cl	0.741	0.964	0.861	0.941	0.925	0.941	0.978	0.871	0.982	0.897
CC1COC(Cn2cncn2)(c2ccc(Oc3ccc(Cl)cc3)cc2Cl)O1 (stereo not given)	1.03	0.868	0.898	0.91	1.12	0.854	0.839	0.938	0.881	0.977
CN(C)C(CSS(=O)(=O)[O-])CSS(=O)(=O)O.[Na+]	1.01	1.02	0.998	1.03	1.03	0.98	1.13	1.01	0.943	0.999
Cc1ccc(NC(=O)c2snnc2C)cc1Cl	0.741	0.968	0.914	1.03	0.879	0.905	1.02	0.898	1	1.05
CC(=O)CC(c1ccc(Cl)cc1)c1c(O)c2ccccc2oc1=O (stereo not given)	0.928	0.939	0.873	0.958	0.91	0.938	0.777 (active)	0.939	1.04	1.01
CCOP(=S)(OCC)Oc1ccc(=O)n(-c2ccccc2)n1	0.918	0.997	0.943	0.977	0.959	0.948	0.949	1.04	0.936	0.99
